Data taken from article PMC4552634, “A New Set of Chemical Starting Points with Plasmodium falciparum Transmission-Blocking Potential for Antimalarial Drug Discovery” (PLoS ONE, 2015).
The campaign covered roughly 13,000 compounds. About 3,200 (25%) showed an effect of 50% or more. Some of the results follow.

These molecules were tested on P. falciparum stage V gametocytes. Conditions: 48 h, 5 µM; inhibitor.
Parameters: BacTiter-Glo ATP luminescence viability of purified stage V gametocytes in 384-well plates, per cent inhibition versus DMSO

Going from `COc1ccc(Cn2c(Nc3cccc(C(F)(F)F)c3)nc3cc(C(=O)NC4CC4)cnc32)cc1Cl` [TCMDC-138554] to `O=C(NC1CC1)c1ccc(Cn2c(SCc3cccc(Cl)c3)nc3ccccc3c2=O)cc1` [TCMDC-123576], the “% Inhibition” value rises from -4.933% to 23.52%.

Going from `COc1ccc(Cn2c(SCc3ccc(C)cc3)nc3cc(OC)c(OC)cc3c2=N)cc1Cl` [TCMDC-125587] to `COc1ccc(C(=O)Nc2nonc2-c2ccc(OC)c(OC)c2)cc1Cl` [TCMDC-125400], the “% Inhibition” value falls from 96.33% to 30.18%.

First: CC[C@H]1CN2CC[C@H]1C[C@H]2[C@@H](O)c1cc(OCCCN(C)C)nc2ccc(OC)cc12 [TCMDC-131424]
Second: C=C[C@H]1CN2CC[C@H]1C[C@@H]2[C@@H](O)c1ccnc2ccccc12 [TCMDC-123933]
The “% Inhibition” value of the first is higher: 22.54% for the first, 7.627% for the second.

Going from `O=C(Nc1ccc(OC2CCN(Cc3ccc(F)cc3)C2)c(Cl)c1)c1ccoc1` (stereo not shown) [TCMDC-133755] to `CC(=O)Nc1ccc(CN2CCC(N(C)c3ccc(NC(=O)c4cccc(C)c4)cc3)CC2)cc1` [TCMDC-134985], the “% Inhibition” value falls from 23.17% to -13.81%.

Going from `CC(=O)CCc1ccc(OCCN(Cc2ccccc2C(F)(F)F)c2ccc(C#N)c(C(F)(F)F)c2)cc1` [TCMDC-135737] to `COc1ccc(CNCc2cccc(-c3ccc(-c4nc5ccccc5[nH]4)s3)c2)cc1.O=C(O)C(F)(F)F` [TCMDC-132733], the “% Inhibition” value falls from 23.15% to 7.28%.

First: CCOC(=O)c1ccc(N2CCN(CCCNC(=O)/C(=C/C=C/c3cc4cc(Cl)c(Cl)cc4[nH]3)OC)CC2)cc1 [TCMDC-139306]
Second: CC(C)Cc1ccc(N2CCN(CCCCNC(=O)c3ccc(NC(=O)c4ccc(Cl)c(Cl)c4)cc3)CC2)cc1 [TCMDC-138251]
The “% Inhibition” value of the first is lower: -53.61% for the first, -11.88% for the second.

Compared with `COc1ccc(N2C(=O)C3C(C2=O)C2(C)c4ccccc4C3(C)c3ccccc32)c([N+](=O)[O-])c1` (stereo not shown) [TCMDC-125621], `COc1cc2c(c(OC)c1[N+](=O)[O-])C=CC1(O2)N(C)c2ccc([N+](=O)[O-])cc2C1(C)C` (stereo not shown) [TCMDC-124133] is higher in “% Inhibition” value: 9.788% for the first, 52.65% for the second.

Compared with `CN1c2ccc([N+](=O)[O-])cc2C(C)(C)C12C=Cc1cc(Br)cc([N+](=O)[O-])c1O2` (stereo not shown) [TCMDC-124178], `COc1ccc(-c2nonc2NC(=O)c2cccc(C)c2)cc1OC` [TCMDC-125399] is lower in “% Inhibition” value: 98.03% for the first, 77.34% for the second.

Compared with `COc1ccc(C=CC(=O)NC(=O)c2ccccc2OC(=O)c2ccccc2)cc1OC` [TCMDC-125709], `C=CCOc1ccc(C(=O)Nc2nonc2-c2ccc(OC)c(OC)c2)cc1` [TCMDC-125178] is higher in “% Inhibition” value: 14.45% for the first, 71.05% for the second.

First: COc1cc2c(c(Cl)c1OC)CCN(C(=O)C(F)(F)F)CC2c1ccccc1 (stereo not shown) [TCMDC-132071]
Second: COc1cc2c(c(Cl)c1OC)CCN(Cc1ccccc1)CC2c1ccc(NC(=O)C(F)(F)F)cc1 (stereo not shown) [TCMDC-132075]
The “% Inhibition” value of the first is higher: 93.25% for the first, 32.93% for the second.

First: COc1cc2c(c(Cl)c1OC)CCN(Cc1ccccc1)CC2c1ccc(C(N)=O)cc1 (stereo not shown) [TCMDC-132074]
Second: COc1c(C(=O)NC2CCN(Cc3ccccc3)C2)cnc2ccccc12 (stereo not shown) [TCMDC-138996]
The “% Inhibition” value of the first is higher: 48.86% for the first, -11.57% for the second.

First: Cc1cccc2nc(-c3ccc(-c4ccc(CN5CCN(c6cnccn6)CC5)cc4)s3)[nH]c12.O=C(O)C(F)(F)F [TCMDC-133900]
Second: CC(C)c1ccc(CN2CCC(NC(=O)c3ccc(-c4cccc(Cl)c4)s3)CC2)cc1 [TCMDC-134347]
The “% Inhibition” value of the first is higher: 28.24% for the first, -17.88% for the second.

Going from `Cc1cc(C(=O)NC2CCN(CC3(c4ccc(Cl)cc4)CCC3)CC2)on1` [TCMDC-124833] to `Cc1cc(C(=O)NC2CCN(CC3(c4ccccc4)CCCCC3)CC2)on1` [TCMDC-124832], the “% Inhibition” value falls from 85.33% to 67.12%.

Compared with `O=C(C=Cc1ccc(Cl)c(Cl)c1)NC1CCN(CCc2ccccc2)CC1` [TCMDC-134274], `O=C(Nc1ccnc2ccccc12)NC1CCN(CCc2ccccc2)CC1` [TCMDC-139687] is higher in “% Inhibition” value: 3.334% for the first, 38.02% for the second.

Going from `O=C(CCc1ccco1)NC1CCN(CC2(c3ccc(Cl)cc3)CCC2)CC1` [TCMDC-124834] to `COc1coc(C(=O)NC2CCN(CC3(c4ccc(Cl)cc4)CCC3)CC2)c1OC` [TCMDC-124835], the “% Inhibition” value rises from 42.25% to 70.44%.

First: O=C(NC1CCN(Cc2ccccc2)CC1)c1cc(-c2ccncc2)c(-c2ccc(Cl)c(O)c2)o1 [TCMDC-135453]
Second: COc1cc(C2CCN(CCCCNC(=O)c3ccc(NC(=O)c4ccc(Cl)c(Cl)c4)cc3)CC2)ccc1OC(C)C [TCMDC-138286]
The “% Inhibition” value of the first is lower: 2.681% for the first, 111.4% for the second.

First: CC1CC1C(=O)NC1CCN(CC2(c3ccccc3)CCCCC2)CC1 (stereo not shown) [TCMDC-124831]
Second: O=C(CSc1nccn1C1CCCC1)Nc1cc(C(F)(F)F)ccc1Cl [TCMDC-125066]
The “% Inhibition” value of the first is higher: 61.7% for the first, 0.3827% for the second.

Compared with `CS(=O)(=O)CCNCc1nc(-c2ccc3ncnc(Nc4ccc(OCc5cccc(F)c5)c(Cl)c4)c3c2)cs1` [TCMDC-138499], `COc1cc(Nc2ccnc3cc(-c4ccncc4)ccc23)cc(OC)c1OC` [TCMDC-138293] is lower in “% Inhibition” value: -12.17% for the first, -25.86% for the second.

Compared with `Nc1ncc(-c2ccc3ncccc3c2)c(N)n1` [TCMDC-133421], `CC(C)(CN)c1nc(-c2ccc(Cl)c(O)c2)c(-c2ccnc(N)n2)[nH]1` [TCMDC-141019] is lower in “% Inhibition” value: 0.5405% for the first, -19.39% for the second.

Going from `Cn1cccc1C(=O)Nc1cccc(-c2nn3ccccc3c2-c2ccnc(Nc3ccc4c(c3)OCCO4)n2)c1` [TCMDC-135663] to `CCC(C)(C)NC(=O)C(c1cccc(OC)c1)N(C(=O)CNC(=O)c1cccs1)c1ccc2c(c1)OCCO2` (stereo not shown) [TCMDC-125637], the “% Inhibition” value rises from -4.275% to 1.141%.

Going from `NC(=NCc1ccccc1)Nc1cccc(Cc2ccccc2)n1` [TCMDC-138951] to `N/C(=N\c1ncccn1)Nc1cccc(Cc2ccccc2)n1` [TCMDC-138948], the “% Inhibition” value falls from 107.9% to -9.706%.

First: Cc1cccc(NC(=O)NCc2ccccc2)n1 [TCMDC-123843]
Second: NC1=NC(c2ccccc2)N(OCc2ccccc2)C(N)=N1 (stereo not shown) [TCMDC-131586]
The “% Inhibition” value of the first is higher: 1.75% for the first, -5.605% for the second.

First: CCN=C1NC2=C(CC(C(C)(C)C)CC2)C2(CCC(C(C)(C)C)CC2)S1 (stereo not shown) [TCMDC-131288]
Second: C=CC[C@@H](C(=O)OCC)[C@@H]1[C@@H](N(CC=C)C(=O)OC(C)(C)C)CCN1C(=O)OCc1ccccc1 [TCMDC-132035]
The “% Inhibition” value of the first is higher: 95.02% for the first, 7.25% for the second.

First: CCOc1ccc(C(=O)Nc2nonc2-c2ccc(OC)c(OC)c2)cc1 [TCMDC-125402]
Second: CCCOc1ccc(C(=O)Nc2nonc2-c2ccc(OC)c(OC)c2)cc1 [TCMDC-125471]
The “% Inhibition” value of the first is lower: 33.5% for the first, 84.04% for the second.

Compared with `CCOc1ccc(-c2nonc2NC(=O)c2ccc(OC(C)C)cc2)cc1OCC` [TCMDC-125276], `COc1ccc(-c2nonc2NC(=O)c2ccc(OC(C)C)cc2)cc1OC` [TCMDC-125130] is higher in “% Inhibition” value: 7.159% for the first, 61.65% for the second.

First: COc1cccc(C(=O)Nc2nonc2-c2ccc(OC)c(OC)c2)c1 [TCMDC-125403]
Second: COc1ccc(-c2nonc2NC(=O)c2ccc(C(C)(C)C)cc2)cc1OC [TCMDC-125404]
The “% Inhibition” value of the first is higher: 43.85% for the first, 42% for the second.

Going from `CCN(CCCN1CCCCC1)c1cc(C)nc(Nc2cc(F)cc(F)c2)n1` [TCMDC-132450] to `COc1ccc(N2CCN(c3nc(Nc4ccc(NC(C)=O)cc4)nc(N4CCCC4)n3)CC2)cc1` [TCMDC-123875], the “% Inhibition” value falls from 49.02% to -17.97%.

First: O=C(OCc1ccccc1)N1CCc2c([nH]c3ccccc23)C1CCC(F)(F)F (stereo not shown) [TCMDC-134555]
Second: O=S(=O)(c1cccc(Br)c1)N1CCCCC(c2ccc(C(F)(F)F)cc2)=N1 [TCMDC-134539]
The “% Inhibition” value of the first is lower: -59.21% for the first, -27.96% for the second.

Compared with `Oc1ccc(CCNc2nc(NCc3ccc4cc(Cl)ccc4c3)nc(N3CCNCC3)n2)cc1` [TCMDC-133782], `COc1cccc(C2CCN(CCCCNC(=O)c3ccc(NC(=O)c4ccc(Cl)cc4)cc3)CC2)c1` [TCMDC-138312] is higher in “% Inhibition” value: -8.892% for the first, 21.15% for the second.

Compared with `CC(C)Cc1ccc(N2CCN(CCCCNC(=O)c3ccc(NC(=O)c4cc(C(F)(F)F)cc(C(F)(F)F)c4)cc3)CC2)cc1` [TCMDC-138252], `COc1ccc(N2CCN(CCCCNC(=O)c3ccc(NC(=O)c4cc(C(F)(F)F)cc(C(F)(F)F)c4)cc3)CC2)c(OC)c1` [TCMDC-138227] is higher in “% Inhibition” value: 6.749% for the first, 7.888% for the second.

Going from `COc1ccc(C2CCC(NCCCCNC(=O)c3ccc(NC(=O)c4ccc(Cl)cc4)cc3)CC2)cc1` (stereo not shown) [TCMDC-138582] to `COc1ccc2c(c1)CCCC2NCCCCNC(=O)c1ccc(NC(=O)c2ccc(Cl)cc2)cc1` (stereo not shown) [TCMDC-138690], the “% Inhibition” value falls from 60.8% to 6.749%.

First: COc1ccc(C2CCN(CCCCNC(=O)c3ccc(NC(=O)c4ccc(Cl)cc4)cc3)CC2)cc1Cl [TCMDC-138366]
Second: COc1cc(C2CCN(CCCCNC(=O)c3ccc(NC(=O)c4cc(C(F)(F)F)cc(C(F)(F)F)c4)cc3)CC2)ccc1OC(C)C [TCMDC-138285]
The “% Inhibition” value of the first is higher: 81.78% for the first, 55.31% for the second.

Going from `CCN(CC)c1ccccc1CNC(=O)c1cc(Cl)c(N)cc1OC` [TCMDC-131416] to `CCN(CC)CCCC(C)Nc1ccnc2ccc(-c3ccccc3)cc12` (stereo not shown) [TCMDC-123952], the “% Inhibition” value rises from 17.92% to 41.59%.

In the case of `CCN(CC)CCCSc1ccc(-c2ccc(SCCCN(CC)CC)cc2)cc1` [TCMDC-131824], the “% Inhibition” value is reported as 99.62%.
